Results filed as inconclusive are left out. Calls of active or inactive are those of the source. Unless noted, calls follow the shape of the dose curve; as a rule, active = well fitted cell-killing curve with a large enough effect; inconclusive = small, poorly fitted or top-dose-only effect, or effect the other way; inactive = no such curve, though single readings can be large or run the other way.
What was measured:
[1] = Quantitative High-Throughput drug screen in 47 multiple myeloma cell lines against the NCATS MIPE library collection: RPMI8226_ATCC cell viability assay (AID 1919871); also: nearly all actives have a fitted effect of over 30% in size
Outline: (§1)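 Viability after 48 h drug exposure was measured as ATP-dependent luminescence. Cells, 500 per well, sat at 37 °C under 5% CO2; DMSO wells set 100%, media-only wells 0%.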

[2] = Quantitative High-Throughput drug screen in 47 multiple myeloma cell lines against the NCATS MIPE library collection: OPM2_DSMZ cell viability assay (AID 1919872); also: nearly all actives have a fitted effect of over 30% in size
Outline: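 Myeloma cells (500 per well) were exposed to MIPE 4.0 compounds by pin transfer and incubated 48 hours at 37C, 5% CO2. Viability was read as ATP by CellTiter-Glo luminescence, normalised to DMSO (100%) and media-only (0%) wells.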

[3] = qHTS drug screen for cell cycle checkpoint inhibitors in PARPi-resistant BRCA-mutant ovarian cancer cell lines. (AID 1963452; calls by dose curve); details: PEO1/OlaR viability, CellTiter-Glo luminescence, 96 h; for Z-AUC: stronger effect = lower value
Outline: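 PEO1, PEO4 and PEO1/OlaR ovarian cancer cells, 600 per well, exposed 96 h at 37C to a dilution series. Viability read by CellTiter-Glo luminescence, normalized to DMSO and empty wells; activity summarized as Z-AUC.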

[4] = Quantitative High-Throughput drug screen in 47 multiple myeloma cell lines against the NCATS MIPE library collection: KMS11_JCRBsus cell viability assay (AID 1919873); also: nearly all actives have a fitted effect of over 50% in size
Outline: as §1

[5] = Quantitative High-Throughput drug screen in 47 multiple myeloma cell lines against the NCATS MIPE library collection: KMS28BM_JCRB cell viability assay (AID 1919874); also: nearly all actives have a fitted effect of over 35% in size
Outline: as §1

[6] = qHTS for identification of novel therapeutic agents for treatment of microphthalmiaassociated transcription factor (MiT) renal cell carcinoma (RCC) (AID 1963991; calls by dose curve); details: CellTiter-Glo, 48 h; for z-score: stronger effect = lower value
Outline: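 Curves over 11 concentrations were fitted to CellTiter-Glo luminescence, scaled between empty wells (0%) and DMSO (100%) viability. Cells were UOK109, UOK124 and UOK145 TFE3-fusion RCC lines at 500/well, exposed 48 hours at 37 C.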

[7] = measured here: PEO1 parental Z-AUC
[8] = TFE3-RCC UOK109 viability, measured here: UOK109 Z-AUC
[9] = TFE3-RCC viability, measured here: UOK124 Z-AUC
[10] = TFE3-RCC viability, measured here: UOK145 Z-AUC
Potency is read from the fitted curve at half-maximal effect.

| Structure (SMILES) | Potency [1] | Potency [2] | Z-AUC [3] | Z-AUC [3, 7] | Z-AUC ([3]; measured here: PEO4 Z-AUC) | Potency [4] | Potency [5] | z-score [6, 8] | z-score [6, 9] | z-score [6, 10] | Potency ([6]; TFE3-RCC UOK109 viability) | Potency [3] |
| --- | --- | --- | --- | --- | --- | --- | --- | --- | --- | --- | --- | --- |
| CC(C)(O)C(=O)Nc1ccc([N+](=O)[O-])c(C(F)(F)F)c1 | inactive | inactive | 1.27 (inactive) | 0.567 | 0.85 | – | – | – | – | – | – | – |
| CC(N[C@H]1C[C@H]1c1ccccc1)c1ccc2c(c1)OCCO2 (some centres not stated) | inactive | inactive | – | – | – | inactive | inactive | 0.542 | 0.0589 | 0.597 | – | – |
| O=C(Oc1ccc([N+](=O)[O-])cc1)N1CCN(Cc2cccc(Oc3ccccc3)c2)CC1 | inactive | inactive | 1.13 (inactive) | 1.12 | 1.4 | – | – | – | – | – | – | – |
| C[C@H]([C@H](O)CCC(C)(C)O)[C@H]1CC[C@@]2(O)C3=CC(=O)[C@@H]4C[C@@H](O)[C@@H](O)C[C@]4(C)[C@@H]3CC[C@]12C | 20900 nM (active) | inactive | – | – | – | inactive | – | 0.847 | 0.683 | -2.52 | – | – |
| CCOC(=O)c1c(C(C#N)=CN)c2ccc(Cl)c(Cl)c2n1C | inactive | inactive | 0.895 (inactive) | 0.557 | 0.414 | – | inactive | – | – | – | – | – |
| C[C@@]12OC(=O)[C@]1([C@@H](O)[C@@H]1C=CCCC1)NC(=O)[C@H]2CCCl | 29.6 nM (active) | 37.2 nM (active) | – | – | – | 6.6 nM (active) | 9.3 nM (active) | -1.51 | -3.3 | -2.86 | 66.2 nM (active) | – |
| CC[C@@]1(O)C(=O)OCc2c1cc1n(c2=O)Cc2cc3ccccc3nc2-1 | 743 nM (active) | 743 nM (active) | – | -2.44 | -1.71 | 418 nM (active) | 105 nM (active) | -1.89 | -3.04 | -3.18 | 590 nM (active) | 38.9 nM (active) |
| CC1=NN=C(c2ccc(N)cc2)c2cc3c(cc2C1)OCO3 | inactive | inactive | – | – | – | inactive | inactive | 0.644 | 0.871 | 0.714 | – | – |
| C[C@]12COC(=O)C[C@@H]1CC[C@@H]1[C@H]2CC[C@@]2(C)[C@H]1CC[C@]2(C)O | inactive | inactive | – | – | – | inactive | inactive | 0.93 | 0.76 | 0.397 | – | – |
